High-throughput results from PubChem.
KB-V1 MDR tox = kills drug-selected multidrug resistant KB-V1 cells; KB-V1 MDR cells viability, CellTiter-Glo, 72 h; actives 3.4% (n = 400,000); Potency, µM (highest dose often 46.1 µM), most hits filed as cytotoxic; further: potency means the concentration at half of the fitted maximal effect; on the % scale 0 is the no-effect control and ±100 the full control effect; nearly all actives have a fitted effect of over 60% in size
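Drug-selected KB-V1 cells, grown in DMEM lacking phenol red with 10% FBS, receive compound titrations; after three days at 37 degrees C, surviving cell ATP is quantified by CellTiter-Glo luminescence and responses normalized and curve-fitted.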
IL1B secr inh = inhibitors of inflammasome signaling (IL-1 beta secretion). actives 4.7% (n = 360,000). THP-1 LPS/ATP IL-1B secretion, AlphaLISA, 16 h; active compounds read low. activity change, % at 57.5 µM; in the data active means activity change below about -50%; inconclusive means mostly about -30% to -49%; further: on the % scale 0 is the no-effect control and ±100 the full control effect
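Secreted IL-1B measured by AlphaLISA bead assay after 16 h compound exposure of THP-1 cells; compounds (final up to 57.5 uM) added 1 h before LPS (250 ng/mL) and ATP (1.25 mM) stimulation; lower signal means less secretion.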
KB-3-1 cytotox = kills parental KB-3-1 adenocarcinoma cells | Potency, µM (highest dose often 46.1 µM), most hits filed as cytotoxic | KB-3-1 viability, CellTiter-Glo ATP luminescence, 72 h | actives 1.4% (n = 400,000) | AID 1347075; further: potency means the concentration at half of the fitted maximal effect; on the % scale 0 is the no-effect control and ±100 the full control effect; nearly all actives have a fitted effect of over 60% in size
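72 h, 37 °C compound treatment of KB-3-1 parental cells; CellTiter-Glo added, 10 min, luminescence read. Data corrected against DMSO-only plates and normalized before curve fitting.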
MCF10A rerep = induces DNA re-replication in MCF 10a normal breast cells; MCF 10A DNA re-replication, Hoechst nuclear intensity, 48 h; Potency, µM (doses to about 46.1 µM), without a hit: at the highest dose activity, positive = re-replication, most hits filed as activators; actives 2.9% (n = 350,000); AID 624296; further: potency means the concentration at half of the fitted maximal effect; % of control where 0% means no effect; nearly all actives have a fitted effect of over 50% in size
SW480 rereplic = DNA re-replication induction in SW480 cells | SW480 DNA re-replication, Hoechst DNA content imaging, 48 h | Potency, µM (doses to about 46.1 µM), inactives show top-dose re-replication activation, most hits filed as activators | actives 1.8% (n = 340,000); further: potency means the concentration at half of the fitted maximal effect; % of control where 0% means no effect; nearly all actives have a fitted effect of over 55% in size
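Treated cells incubate 48 hr (37 C, 5% CO2), are stained 40 min with Hoechst, and nuclear fluorescence is enumerated; a rise in nuclei with high DNA signal marks re-replication.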
* hit, by the source's call; i = inactive; ? = inconclusive; . = no result given; [ ] = dose if it differs, or a comment. Rows were chosen to be rich in hits. Some 9.9% of all compounds tested hit in one or more screens of this group. Unless noted, the call rests on the fitted dose curve; in most records, active means well fitted curve in the direction sought with a large enough effect; inconclusive means small, poorly fitted or top-dose-only effect, or another doubt; inactive means no such curve, though single readings can be large; an effect the other way counts as inactive or inconclusive.

SMILES	KB-V1 MDR tox	IL1B secr inh	KB-3-1 cytotox	MCF10A rerep	SW480 rereplic
Cc1nn(C)c(Sc2ccccn2)c1[N+](=O)[O-]	i	.	i	-11.7%	?
O=C(CCCSc1nnc(SCCCC(=O)c2ccc(F)cc2)s1)c1ccc(F)cc1	?	-80.6*	i	?	?
Nc1n[nH]c(N)c1N=Nc1ccc(F)cc1	?	-27.5	i	6.6%	?
CS(=O)(=O)Nc1ccc(-c2cnc3cccnn23)cc1	?	0.7	i	.	.
COc1ccc(CC(N)c2csc(Nc3nccc(C(F)(F)F)n3)n2)cc1 (stereo not given)	i	-55.9*	i	.	.
Cn1c(=N)n(CC(=O)c2ccccc2)c2ccccc21	i	-4.4	i	9.1%	12.4%
CCNC(=S)NNc1ccccc1	i	-95.1*	i	8.1%	-36.3%
O=C(O)C1(c2ccccc2)CCN(S(=O)(=O)c2ccc(Br)cc2)CC1	i	18.5	i	-0.4%	-5.2%
CC(=O)Nc1ccc(NC(=O)C(C)OC(=O)c2ccc(S(=O)(=O)N3CCCCCC3)cc2)cc1 (stereo not given)	?	-5.3	?	14.6µM*	?
O=C(CNc1ccc(C(F)(F)F)cc1)Nc1cccc(S(=O)(=O)N2CCCCC2)c1	i	-58.7*	i	.	.
Cc1cc(C)c2c(CN3CCN(Cc4ccccc4)CC3)cc(=O)oc2c1C	i	5.2	i	-10.6%	-13.5%
COc1ccccc1C1(O)CCN(CC(=O)Nc2nc(-c3ccccc3)cs2)CC1	?	-62.2*	i	1.7%	-2.3%
COc1ccc(NC(=O)c2cc(-c3cc(OC)c(OC)c(OC)c3)nc3ccccc23)cc1OC	20.6µM*	-10.5	?	19.5%	-4.2%
Cc1cccc2cc(C#N)c(NCCNS(=O)(=O)c3ccccc3)nc12	?	29.5	i	20.6µM*	?
CCCCOC(=O)Nc1ccccc1C(=O)N1CCCC1	13µM*	9.4	i	?	?
O=C(CCl)N1c2ccccc2SCC1c1ccccc1 (stereo not given)	i	-105.0*	?	7.31µM*	14.6µM*
Cc1sc(N)nc1-c1ccccc1	i	13.8	i	0.7%	-0.4%
O=C(c1ccc(F)cc1)N(c1ccccn1)C1CCCCC1	i	24.1	i	0.2%	-2.4%
Cn1c(=O)c2c(nc(NCc3ccc4c(c3)OCO4)n2Cc2ccccc2)n(C)c1=O	i	-28.8	23.1µM*	?	?
O=C(Nc1ccccc1C(=O)NCc1ccco1)Nc1cccc2ccccc12	i	?	i	?	2.1%
CN1C(=O)N(CC(=O)NCc2ccc(Cl)cc2Cl)C(=O)C12CCCCC2	i	-54.3*	i	1.6%	2.0%
COc1ccc(C(=O)/C=C/c2ccccc2)c(OC)c1	i	-110.6*	?	?	28.4%
NC(=O)c1cccc(-c2ccnc3c2CC(C(=O)NCCC(F)(F)F)O3)c1 (stereo not given)	i	16.2	i	.	.
COc1ccc(NC(=O)Nc2ccc3c(c2)OCO3)c(C)c1	?	?	i	-18.7%	0.7%
COc1ccc(C2=NOC(C(=O)Nc3cc(Br)ccc3O)C2)cc1OC (stereo not given)	?	-0.7	i	?	14.9%
SMILES	KB-V1 MDR tox	IL1B secr inh	KB-3-1 cytotox	MCF10A rerep	SW480 rereplic
Nc1n[nH]c(N)c1N=Nc1ccc(Cl)cc1Cl	i	-57.2*	?	20.6%	?
CCOC(=O)c1c(Nc2cc(C)cc(C)c2)nnc(-c2ccccc2)c1-c1ccccc1	i	.	i	.	.
COc1cccc(CN2CCC2(C)C(=O)Nc2ccc3c(c2)OCO3)c1F (stereo not given)	?	-27.6	i	.	.
Cc1ccc2nc(C)cc(Cl)c2c1	i	0.0	i	1.8%	5.5%
C=CCOc1c(Br)cc(/C=N/n2c(CC)n[nH]c2=S)cc1Br	?	-8.4	?	16.4µM*	?
O=C1CC(N2CCN(c3ccc(F)cc3)CC2)C(=O)N1c1ccc(F)cc1 (stereo not given)	i	31.0	i	1.0%	-22.1%
c1ccc(OCc2nnc(-c3ccccc3)o2)cc1	i	-5.0	i	-4.2%	-13.3%
CC(=O)Nc1sc2c(c1-c1nc3ccccc3s1)CCN(C(C)C)C2	?	-105.1*	7.31µM*	?	20.6µM*
Cc1nn(CCCC(=O)Nc2cc(C(F)(F)F)ccc2Cl)c(=O)c2c1sc1ccccc12	i	.	i	.	.
CCOC(=O)c1ccc2nc(NC(=O)c3ccco3)sc2c1	?	-3.6	i	20.6µM*	?
COc1ccc(NS(=O)(=O)c2ccccc2C(=O)O)cc1	i	.	?	.	.
O=C(Nc1ccc(Br)cc1Cl)c1ccc(OCC2CCCO2)cc1 (stereo not given)	?	-81.2*	i	?	22.4%
COc1ccc(-n2ncc3c(NCCC4=CCCCC4)ncnc32)cc1	i	.	i	.	.
c1ccc(Cn2nnc3c(N4CCc5ccccc5C4)ncnc32)cc1	14.6µM*	-11.2	i	?	3.9%
CC(C)(C)c1oc(C(=O)O)cc1CN1CCOCC1	i	13.8	i	-6.1%	-2.3%
O=C(CNc1cc(S(=O)(=O)N2CCCC2)ccc1OCC(F)(F)F)Nc1ccc(SC(F)F)cc1	i	-68.2*	i	28.8%	4.0%
CCOC(=O)c1c(C)[nH]c(C(=O)OCC(=O)NC(C)C)c1C	23.1µM*	-5.8	i	0.0%	-5.9%
Cc1c(C(=O)Nc2ccc(Cl)cc2)c2ccccn2c1C(=O)c1ccccc1	?	16.8	?	25.9µM*	?
O=C1C(Cc2ccccc2)NC(=S)N1Cc1ccccc1 (stereo not given)	i	-1.2	i	6.8%	-6.9%
COc1ccc2c(C)cc(SCC(=O)NC3CCCC3)nc2c1	i	6.3	i	8.1%	-2.8%
COc1ccc(CNC(=O)c2cc(S(=O)(=O)N3CCCCC3)ccc2N2CCOCC2)cc1OC	23.1µM*	-29.0	i	10.8%	10.8%
CCC(=NCc1ccc(Cl)c(Cl)c1)c1nc(-c2ccco2)oc1O	i	-63.6*	i	?	-694.9%
O=C(Nc1nncs1)c1cc2c(s1)CCC2	?	-14.7	i	-3.6%	-1.4%
Cc1c(NC2(c3nnnn3-c3ccc(Br)cc3)CCCCC2)c(=O)n(-c2ccccc2)n1C	3.66µM*	-7.6	i	4.0%	2.9%
